Potency data for 40 molecules are collected here from PubChem BioAssay (Tox21).

The source made the active and inactive calls. A call without a number means that no potency is given here. Calls come from the whole dose curve.

The assay can be described thus: G protein-coupled receptor (GPCR) small molecule agonists, calcium flux assay: HEK293 wild type cell line counter screen (AID 1920065). The conditions noted are these: HEK293 WT calcium flux, fluorescence, agonist mode; series mostly up to 57.6 µM. The text has this:
U.S. Tox21 Program National Center for Advancing Translational Sciences [NCATS] Division of Preclinical Innovation [DPI] U.S. Environmental Protection Agency [EPA] National Institutes of Environmental Health Sciences [NIEHS] National Toxicology Program [NTP] U.S. Food and Drug Administration [FDA] Assay overview: The increased intracellular calcium release that occurred upon G protein-coupled receptor (GPCR) activation led to the frequent use of calcium flux assays to detect GPCR activation. For the purpose of studying and screening compounds that may activate GPCR, receptor-overexpressing models were typically generated using Hek293 wild-type (WT) cells. In order to eliminate the compounds that may have induced calcium release for non-specific activation, a counter-assay utilizing calcium flux on Hek293 WT cells was performed. The data were formulated in order to serve as a control for any calcium flux detection utilizing Hek293 cells with either GPCR overexpression or gene modification. The procurement of Hek293 WT cells from ATCC. Fluorescence intensity can be utilized to determine the activation of the compound in a calcium flux assay. As a counter control, this cell line was utilized to screen the Tox21 10K compound library.
Assay Protocol Summary: Hek293 cells were dispensed at 1500cells/4uL/well in 1536-well black wall/clear bottom plates using a multidrop dispenser. After the assay plates were incubated at a 37 C/5% CO2 incubator for 18 hours, 4 uL of Calcium Dye Solution was added to each well. The plates were incubated at 37 C for 1 hour. For agonist mode, 23 nL of compounds dissolved in DMSO, positive control (ATP) or DMSO only was transferred to the assay plate by a pin tool station. The fluorescence intensity in the plates was measured using FDSS 7000EX kinetic plate reader with a filter set of Ex/Em=480/540 for 3 min at 1 sec intervals. Each test compound was measured at 15 concentrations and in triplicates.
As for `C[N+](C)(C)CC[N+]1(C)Cc2c(Cl)c(Cl)c(Cl)c(Cl)c2C1`, the Potency result was “inactive”.

For `COC(=O)N[C@H](C(=O)N[C@@H](Cc1ccccc1)[C@@H](O)CN(Cc1ccc(-c2ccccn2)cc1)NC(=O)[C@@H](NC(=O)OC)C(C)(C)C)C(C)(C)C`, the Potency result is “inactive”.

As to `Cc1cc(O)c(Cl)cc1C`, the Potency result was “inactive”.

Take `SCCSCCS`: the Potency result was “inactive”.

In the case of `CC1=CC[C@@H](C(C)(C)O)CC1`, the Potency entry is “inactive”.

Consider `CC(=O)c1cccc([N+](=O)[O-])c1`, for which the Potency entry is “inactive”.

`CC(C[N+](C)(C)C)OC(N)=O` (stereo not given): the Potency result is “inactive”.

Turning to `C=C1C[C@]23C[C@@]1(O)CC[C@H]2[C@@]12C=C[C@H](O)[C@@](C)(C(=O)O1)[C@H]2[C@@H]3C(=O)O`, the Potency result was “inactive”.

Take `Cc1occc1SSc1ccoc1C`: the Potency entry is “inactive”.

Take `CCCC(=O)OCC(COC(=O)CCC)OC(=O)CCC`: the Potency entry was “inactive”.

On to `O=C(O)C1CCC(C(=O)O)CC1` (stereo not given), for which the Potency entry was “inactive”.

On to `C=CC(C)(O)CC/C=C(\C)CCC=C(C)C` (stereo not given), for which the Potency result was “inactive”.

Turning to `O=C(O)c1ccco1`, the Potency entry was “inactive”.

Consider `CC(CN1c2ccccc2Sc2ccccc21)N(C)C` (stereo not given), for which the Potency result is “inactive”.

Regarding `Cc1ccc(Nc2ccc(O)c3c2C(=O)c2ccccc2C3=O)cc1`, the Potency entry was “inactive”.

Take `C=CC(=O)OCC(CO)(COC(=O)C=C)COC(=O)C=C`: the Potency result was “inactive”.

Consider `c1ccc2c(c1)Oc1ccccc1S2`, for which the Potency result is “inactive”.

In the case of `CC(C)NC(=O)c1ccccc1N`, the Potency entry is “inactive”.

On to `CC(C)OC=O`, for which the Potency entry is “inactive”.

As for `O=P(OC(CCl)CCl)(OC(CCl)CCl)OC(CCl)CCl`, the Potency result was “inactive”.

Take `CCC(C(=O)NC(N)=O)c1ccccc1` (stereo not given): the Potency entry was “inactive”.

As to `Nc1ccc(O)cc1`, the Potency result was “inactive”.

For `CC1(C)[C@@H]2CC[C@]3(C2)[C@@H]1C(=O)CCC3(C)C`, the Potency entry was “inactive”.

Consider `CCCN[C@H]1CCc2nc(N)sc2C1`, for which the Potency entry is “inactive”.

Consider `COCCCC/C(=N\OCCN)c1ccc(C(F)(F)F)cc1`, for which the Potency entry was “inactive”.

For `CCCCN(CCO)CCO`, the Potency entry is “inactive”.

Turning to `CN(C)C(=S)SC(=S)N(C)C`, the Potency result was “inactive”.

As to `COCCOCCOCCOCCOC`, the Potency result was “inactive”.

For the molecule `CC(C)(C)NCCO`, the Potency entry was “inactive”.

For `CC(C)(C)C(=O)C1C(=O)c2ccccc2C1=O`, the Potency entry is “inactive”.

As for `CC(C)(C)c1ccc(C=O)cc1`, the Potency entry was “inactive”.

Consider `CC(=O)CC(=O)Nc1ccccc1`, for which the Potency entry was “inactive”.

In the case of `CCC1CCCCC1`, the Potency result was “inactive”.

With `CC(C)(C)C(=O)C(Oc1ccc(Cl)cc1)n1ccnc1` (stereo not given), the Potency entry was “inactive”.

As for `CC(=C(CCOC(=O)C(C)C)SSC(CCOC(=O)C(C)C)=C(C)N(C=O)Cc1cnc(C)nc1N)N(C=O)Cc1cnc(C)nc1N`, the Potency result was “inactive”.

As for `CC(C)(C)c1ccc(O)c(C(C)(C)C)c1`, the Potency result is “inactive”.

Turning to `COc1ccc(C(=O)NCc2ccc(OCCN(C)C)cc2)cc1OC`, the Potency entry is “inactive”.

With `Cl/C(=C\n1cncn1)c1ccc(Cl)cc1Cl`, the Potency result is “inactive”.

On to `CC(=O)N(c1onc(C)c1C)S(=O)(=O)c1ccc(N)cc1`, for which the Potency entry was “inactive”.

With `CC(O)C(CO)C(C)O` (stereo not given), the Potency entry was “inactive”.
